# Test results from PubChem BioAssay AID1053127 (Broad Institute, 2014).
# Measured potencies and affinities stand elsewhere. A number with no mark means an inactive call.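 The calls were made as follows: active = compounds whose fitted curve of lowered CTGF expression reaches half effect within a set concentration limit; inconclusive = flat moderate drop in CTGF, or unreliable curve fit; inactive = the rest.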
# Experiment: CTGF mRNA reduction under YAP1 overexpression, dose response, mechanism study for YAP1 pathway inhibitor project, DLD1 cells, RT-qPCR, cherry-pick (AID 1053127)
# Conditions: DLD1 YAP1-overexpressing, 24 h; series mostly up to 26 µM; CTGF fold change (delta-delta-Ct), lower = inhibition: at the top concentration
row,SMILES,"CTGF fold change (delta-delta-Ct), lower = inhibition"
1,C[C@@H]1CN([C@H](C)CO)S(=O)(=O)c2ccc(C#Cc3ccccc3F)cc2O[C@@H]1CN(C)C(=O)Cc1cccnc1,0.807 unspecified
2,C[C@@H]1CN([C@H](C)CO)S(=O)(=O)c2ccc(C#Cc3cccc(F)c3)cc2O[C@@H]1CN(C)S(=O)(=O)c1cn(C)cn1,0.498 unspecified
3,C[C@H]1CN([C@@H](C)CO)C(=O)c2cccc(NC(=O)c3nc4ccccc4s3)c2O[C@@H]1CN(C)C(=O)Nc1ccc2c(c1)OCO2,0.677 unspecified
4,O=S(=O)(c1ccccc1)N1CCCCN2[C@H](C1)[C@@H](c1ccc(C#CC3CCCC3)cc1)[C@@H]2CO,0.946 unspecified
5,CC(C)(C)S(=O)N1Cc2cc(C(=O)NCc3ccc4c(c3)OCO4)nc(-c3cccc(-c4cccc(F)c4)c3)c2[C@@H]1CCO (some centres undefined),1.09 unspecified
6,Cc1ccc(S(=O)(=O)Nc2ccc3c(c2)CC(=O)N([C@H](C)CO)C[C@@H](C)[C@@H](CN(C)S(=O)(=O)c2ccccc2)O3)cc1,0.863 unspecified
7,C[C@H]1CC=CC[C@@H](c2ccc(F)cc2)NC(=O)[C@H](Cc2ccccc2)N(C)C(=O)c2ccccc2O1 (mixture of isomers),0.62 unspecified
8,O=C(Nc1ccc2c(c1)[C@H]1C[C@@H](CC(=O)N3CCc4ccccc4C3)O[C@H](CO)[C@H]1O2)c1ccc2c(c1)OCO2,0.876 unspecified
9,C[C@@H]1CN([C@@H](C)CO)C(=O)c2cccc(NC(=O)c3nc4ccccc4s3)c2O[C@H]1CN(C)C(=O)Nc1ccc2c(c1)OCO2,0.834 unspecified
